Screening results as filed in PubChem.
AmpC detergent – qHTS Inhibitors of AmpC Beta-Lactamase (assay with detergent). P00811. AmpC hydrolysis of nitrocefin, absorbance 480 nm, 0.01% Triton. Potency, µM (top dose mostly 114 µM), without a hit: top-dose activity change, negative = inhibition, actives largely listed as inhibitors. 370,000 tested, 0.041% active. AID 485294, 2010;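 note: 0% = no-compound wells and -100% = no-enzyme wells; nearly all actives have a fitted effect of over 25% in size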
Target sequence (P00811 whole entry, looked up): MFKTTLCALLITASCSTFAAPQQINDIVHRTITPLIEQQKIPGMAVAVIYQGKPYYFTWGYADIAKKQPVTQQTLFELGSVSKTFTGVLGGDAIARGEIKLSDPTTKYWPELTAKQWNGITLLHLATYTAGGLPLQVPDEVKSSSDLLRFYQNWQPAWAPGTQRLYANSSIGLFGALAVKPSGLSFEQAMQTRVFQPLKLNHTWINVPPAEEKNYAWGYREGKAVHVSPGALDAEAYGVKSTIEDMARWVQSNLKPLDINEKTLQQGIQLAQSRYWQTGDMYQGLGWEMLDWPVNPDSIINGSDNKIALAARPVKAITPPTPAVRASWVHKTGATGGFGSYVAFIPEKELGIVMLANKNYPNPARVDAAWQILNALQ
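20 mM phosphate pH 7.0 + 0.01% (detergent screen) or 0.0001% Triton X-100; 5.3 nM AmpC reagent; cpd preinc 15 min RT; nitrocefin (800 uM stock) to start; A480 q20 s × 4 min; Activity was normalised to no-enzyme and no-compound control wells.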
Vaccinia Venus – qHTS for Stage-Specific Inhibitors of Vaccinia Orthopoxvirus: Venus Reporter Primary qHTS | Vaccinia virus Venus reporter expression, fluorescence | Potency, µM (doses to about 36.5 µM), without a hit: at the highest dose activity change, negative = inhibition, usual class: inhibitors | 330,000 tested, 0.46% active | AID 720580, 2013; calls by dose curve; tested in A549 cells; note: % is set by controls: 0 for no effect and ±100 for the full control effect; nearly all actives have a fitted effect of over 30% in size
SARS PLpro yeast – qHTS of Yeast-based Assay for SARS-CoV PLP; 330,000 tested, 0.19% active; Potency, µM (doses to about 32.9 µM), for the others: at the top dose activity, positive = growth rescue, hits mostly activators; S. cerevisiae expressing SARS-CoV PLpro, growth rescue; AID 485353, 2010; calls by dose curve; note: 0% is about no effect; nearly all actives have a fitted effect of over 55% in size
Vaccinia mCherry – qHTS for Stage-Specific Inhibitors of Vaccinia Orthopoxvirus: mCherry Reporter Primary qHTS; Vaccinia virus mCherry reporter infection, fluorescence; Potency, µM (highest dose often 36.5 µM), inactives show at the top dose activity change, negative = inhibition, usual class: inhibitors; 310,000 tested, 0.63% active; calls by dose curve; tested in A549 cells; note: % is set by controls: 0 for no effect and ±100 for the full control effect; nearly all actives have a fitted effect of over 35% in size
AMA1-RON2 inh – qHTS for Inhibitors of AMA1-RON; Towards Development of Antimalarial Drug Lead: Primary Screen | Plasmodium falciparum AMA1 (3D7) - RON2 peptide interaction | AlphaScreen AMA1-biotinylated RON2 peptide binding | Potency, µM (series often up to 58.2 µM), for the others: at the highest dose activity change, negative = inhibition, actives largely listed as inhibitors | 360,000 tested, 0.2% active;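 note: 0% = vehicle wells and -100% = peptide control; nearly all actives have a fitted effect of over 45% in size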
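AMA1 (3D7) with his tag at 25 nM final met compounds first, then biotinylated RON2 peptide at 25 nM; detection used donor plus acceptor beads, 10 µg/mL apiece, read by AlphaScreen after 30 min at room temperature.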
AmpC no deterg – qHTS Inhibitors of AmpC Beta-Lactamase (assay without detergent); P00811; AmpC nitrocefin hydrolysis, absorbance 480 nm, 0.0001% Triton; Potency, µM (series often up to 57.1 µM), inactives show top-dose activity change, negative = inhibition, actives largely listed as inhibitors; 330,000 tested, 0.52% active;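 note: plate controls were no compound for no effect and no enzyme for full effect; nearly all actives have a fitted effect of over 20% in size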
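20 mM phosphate pH 7.0 + 0.01% (detergent screen) or 0.0001% Triton X-100; 5.3 nM AmpC reagent; cpd preinc 15 min RT; nitrocefin (800 uM stock) to start; A480 q20 s × 4 min; Activity was normalised to no-enzyme and no-compound control wells.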
Active calls of the source: *. Most compounds without a hit are left out; they make up all but 1.4% or so of the library. Unless noted, calls come from the whole dose curve; as a rule, active = well fitted curve in the direction sought with a large enough effect; inconclusive = small, poorly fitted or top-dose-only effect, or another doubt; inactive = no such curve, though single readings can be large; an effect the other way counts as inactive or inconclusive. Potency is the fitted concentration of half-maximal effect.

For CCN1CCCC1CNCc1cc2ccc(SC)cc2nc1-c1cc(OC)ccc1OC (stereo not drawn) the results were Vaccinia Venus 27% and Vaccinia mCherry 9%.
Screening COc1ccc(NC(=O)c2cccc([N+](=O)[O-])c2)cc1 returned AmpC detergent 11%, Vaccinia Venus -8%, SARS PLpro yeast 1%, Vaccinia mCherry inactive, AMA1-RON2 inh 1% and AmpC no deterg -32%.
For COc1ccccc1NC(=O)Nc1nc(CC(=O)N2CCN(c3ccccc3)CC2)cs1 the results were AmpC detergent -13%, Vaccinia Venus -28%, SARS PLpro yeast 3%, Vaccinia mCherry 1µM*, AMA1-RON2 inh -3% and AmpC no deterg 20%.
Screening CC(=O)N(Cc1ccc(F)cc1)C1=C(NCc2ccccc2)C(=O)c2ccccc2C1=O returned AmpC detergent -1%, Vaccinia Venus 3.5µM*, SARS PLpro yeast -20%, Vaccinia mCherry 2.5µM*, AMA1-RON2 inh inconclusive and AmpC no deterg 49%.
`CO[C@H]1[C@H](NC(=O)c2ccco2)c2ccccc2C12CCN(Cc1ccc3cccc(F)c3n1)CC2` gave Vaccinia Venus -6% and Vaccinia mCherry -12%.
For O=c1c2ccccc2nc(/C=C/c2cccnc2)n1Cc1ccccc1 the results were AmpC detergent -6%, Vaccinia Venus -19%, SARS PLpro yeast -3%, Vaccinia mCherry -23%, AMA1-RON2 inh 32µM* and AmpC no deterg 26%.
CC(C)CCNC(=O)Cn1cc2c(n1)CCCCC2 was read as AmpC detergent inconclusive, SARS PLpro yeast 1%, AMA1-RON2 inh -6% and AmpC no deterg 45µM*.
Screening Clc1ccc(CSc2cc3c(nn2)-c2ccccc2CC3)cc1Cl returned AmpC detergent 5%, Vaccinia Venus 4%, SARS PLpro yeast -5%, AMA1-RON2 inh 24% and AmpC no deterg 0.32µM*.
For COc1cc(=O)n2c(c1C(=O)NC(C)c1ccco1)CCN(C(=O)c1ccccc1SC)CC2 (stereo not drawn) the results were Vaccinia Venus 0% and Vaccinia mCherry inactive.
O=C(O)c1ccccc1C(=O)Nc1cccc([N+](=O)[O-])c1 was read as AmpC detergent -4%, Vaccinia Venus -4%, SARS PLpro yeast 1%, Vaccinia mCherry inactive, AMA1-RON2 inh -2% and AmpC no deterg -3%.
Screening Cc1ccc(C=C2C=C(c3ccccc3)OC2=O)cc1 returned Vaccinia Venus -22%, Vaccinia mCherry -16% and AMA1-RON2 inh -10%.
For CCCCCCCCCCOC(=O)Cn1c(COc2ccccc2C)[n+](C)c2ccccc21 the results were AmpC detergent -3%, Vaccinia Venus 28µM*, SARS PLpro yeast -15%, Vaccinia mCherry inconclusive, AMA1-RON2 inh 3% and AmpC no deterg 212%.
CCOc1ccc(NS(=O)(=O)c2cc(NC(=O)c3cccc(C)c3)ccc2Cl)cc1 was read as AmpC detergent 8%, Vaccinia Venus 13µM*, SARS PLpro yeast 7%, Vaccinia mCherry inconclusive, AMA1-RON2 inh -1% and AmpC no deterg -27%.
Screening Cc1[nH]n(-c2ccccc2)c(=O)c1N=Nc1ccc(F)cc1 returned AmpC detergent 2%, Vaccinia Venus -7%, SARS PLpro yeast 0%, Vaccinia mCherry -5%, AMA1-RON2 inh -2% and AmpC no deterg -6%.
CCOC(=O)C1(CC2CCCCO2)CCN(Cc2cc3ccccc3[nH]2)CC1 (stereo not drawn) was read as AmpC detergent 0%, Vaccinia Venus inconclusive, SARS PLpro yeast 1%, Vaccinia mCherry 2.5µM*, AMA1-RON2 inh -23% and AmpC no deterg -29%.
`O=Nc1c(-c2c(O)[nH]c3cc(Br)ccc23)[nH]c2ccccc12` gave AmpC detergent inconclusive, Vaccinia Venus -8%, SARS PLpro yeast -29%, Vaccinia mCherry inconclusive, AMA1-RON2 inh 10µM* and AmpC no deterg 5.6µM*.
For Cc1ccc(CNc2nc(C)nc3sc4c(c23)CCC4)cc1 the results were AmpC detergent -2%, Vaccinia Venus -27%, SARS PLpro yeast -8%, Vaccinia mCherry inconclusive, AMA1-RON2 inh -2% and AmpC no deterg -7%.
For CCCCCCCCCCOC(=O)Cn1c(COc2ccccc2)[n+](C)c2ccccc21 the results were AmpC detergent 0%, Vaccinia Venus 11µM*, SARS PLpro yeast -8%, Vaccinia mCherry inconclusive, AMA1-RON2 inh 0% and AmpC no deterg 100%.
Screening CCOC(=O)C1CCCN(c2c(NCCCN(CC)c3ccccc3)c(=O)c2=O)C1 (stereo not drawn) returned AmpC detergent 2%, SARS PLpro yeast 1%, AMA1-RON2 inh 4% and AmpC no deterg inconclusive.
For Cn1nnnc1SCC(=O)Nc1cccc(S(=O)(=O)N2CCCC2)c1 the results were AmpC detergent -5%, SARS PLpro yeast 3%, AMA1-RON2 inh -6% and AmpC no deterg -12%.
N#C/C(=C/c1ccc(N2CCCCC2)cc1)c1cccc(F)c1 was read as AmpC detergent inconclusive, Vaccinia Venus 6%, SARS PLpro yeast -16%, Vaccinia mCherry -12%, AMA1-RON2 inh 16µM* and AmpC no deterg -20%.
`Cc1c(C(=O)NCC2CC2)sc2ncnc(NCCN3CCCCC3)c12` gave Vaccinia Venus -1% and Vaccinia mCherry inactive.
O=c1c2ccccc2c(-c2ccc(O)cc2)nn1-c1cccc(C(F)(F)F)c1 was read as AmpC detergent 2%, Vaccinia Venus 11µM*, SARS PLpro yeast -88%, Vaccinia mCherry inconclusive, AMA1-RON2 inh -2% and AmpC no deterg 18µM*.
For COc1cc(O)c(NC(C)=O)c2nonc12 the results were AmpC detergent inconclusive, Vaccinia Venus 3%, SARS PLpro yeast 5%, Vaccinia mCherry -21%, AMA1-RON2 inh 2% and AmpC no deterg -17%.
CCC(C)Nc1c([N+](=O)[O-])cc(C)cc1[N+](=O)[O-] (stereo not drawn) was read as AmpC detergent -1%, Vaccinia Venus -4%, SARS PLpro yeast -3%, Vaccinia mCherry -13%, AMA1-RON2 inh 16µM* and AmpC no deterg -23%.
Screening C=CCC[C@H](Cc1ccc(F)cc1)C(=O)OC[C@H](Cc1c[nH]c2ccccc12)NC(=O)[C@H](CC=C)CC(=O)N(CCO)Cc1ccccc1 returned Vaccinia Venus 22µM*, SARS PLpro yeast 2%, Vaccinia mCherry inconclusive, AMA1-RON2 inh -9% and AmpC no deterg 10%.
For O=C(Nc1nc2n(n1)C(c1ccccc1)C=C(c1ccccc1)N2)c1ccccc1 (stereo not drawn) the results were AmpC detergent -8%, Vaccinia Venus -12% and Vaccinia mCherry -27%.
